This is an account of results in PubChem BioAssay (NCI).

Test systems include DU-145 prostate; K-562 leukemia; MALME-3M melanoma; MDA-MB-231 breast; RXF 393 renal; SF-268 CNS; SF-295 CNS; SF-539 CNS; UACC-257 melanoma; M14 melanoma.
Holding throughout (experiment): NCI-60 one-dose screen, 48 h (100 = growth as untreated, 0 = no growth, -100 = all killed)
Common to all, as to details: 10 µM unless noted

“And” between values parts separate entries of the source, which are not always exact repeats. Equal entries are not always repeated. The panel holds about 83,000 compounds, 20% with a hit somewhere; the sample as a whole holds those more often.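 Each cell line was grown in a 96-well plate and treated with one concentration of compound for 48 hours. Values below 10 were considered active.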 The source made the active and inactive calls.

Take `CCC(=O)Oc1ccc(OCc2ccccc2)cc1`: the growth was 96.9% (inactive) and 88.9% (inactive) in the assay with DU-145 prostate; 86% (inactive) and 88.4% (inactive) with K-562 leukemia; 107% (inactive) and 86.6% (inactive) in the assay with MALME-3M melanoma; 60.1% (inactive) and 68.4% (inactive) in the assay with MDA-MB-231 breast; 94% (inactive) and 100% (inactive) with RXF 393 renal; 75% (inactive) and 85.5% (inactive) in the assay on SF-268 CNS. Moreover, the growth in the assay on SF-295 CNS is 95.4% (inactive) and 75.9% (inactive); in the assay on SF-539 CNS, 56.2% (inactive) and 65.3% (inactive); in the assay with UACC-257 melanoma, 130% (inactive) and 108% (inactive); in the assay on M14 melanoma, 101% (inactive) and 77.3% (inactive).

Turning to `CNc1ccc(O)cc1`, the growth in the assay on DU-145 prostate is 121% (inactive) and 113% (inactive); in the assay with K-562 leukemia, 104% (inactive) and 118% (inactive); with MALME-3M melanoma it was 110% (inactive) and 107% (inactive); in the assay with MDA-MB-231 breast, 104% (inactive) and 98.9% (inactive); in the assay with RXF 393 renal, 95.6% (inactive) and 114% (inactive); in the assay with SF-268 CNS it was 121% (inactive) and 113% (inactive). Further, the growth was 101% (inactive) with SF-295 CNS; 104% (inactive) and 107% (inactive) in the assay with SF-539 CNS; 91.5% (inactive) and 115% (inactive) in the assay on UACC-257 melanoma; 118% (inactive) and 113% (inactive) with M14 melanoma.

As to `O=C(O)COc1ccccc1F`, the growth in the assay with DU-145 prostate is 108% (inactive); in the assay with K-562 leukemia, 92.5% (inactive); in the assay with MALME-3M melanoma, 108% (inactive); in the assay with MDA-MB-231 breast, 115% (inactive); in the assay with RXF 393 renal it was 92.3% (inactive); in the assay on SF-268 CNS, 107% (inactive). Moreover, the growth in the assay with SF-295 CNS is 106% (inactive); with SF-539 CNS it was 97.4% (inactive); in the assay on UACC-257 melanoma, 115% (inactive); in the assay with M14 melanoma, 103% (inactive).

On to `Nc1ccccc1SC1CC(=O)N(c2ccc(I)cc2)C1=O` (stereo not given), for which the growth in the assay with DU-145 prostate is 92.7% (inactive); with K-562 leukemia it was 82.9% (inactive); in the assay with MALME-3M melanoma it was 75.6% (inactive); in the assay with MDA-MB-231 breast it was 91% (inactive); with RXF 393 renal, 115% (inactive); in the assay on SF-268 CNS it was 84.1% (inactive). In addition, the growth was 93.8% (inactive) in the assay with SF-295 CNS, 89.6% (inactive) with SF-539 CNS, 89.2% (inactive) in the assay with UACC-257 melanoma and 88% (inactive) in the assay on M14 melanoma.

As for `COC(=O)c1cc(C(=O)OC)cc([N+](=O)[O-])c1`, the growth in the assay on DU-145 prostate was 113% (inactive); in the assay with K-562 leukemia, 99.7% (inactive); in the assay with MALME-3M melanoma it was 113% (inactive); with MDA-MB-231 breast, 112% (inactive); in the assay with RXF 393 renal, 118% (inactive); in the assay with SF-268 CNS, 108% (inactive). The growth in the assay with SF-295 CNS is 111% (inactive); with SF-539 CNS it was 97.4% (inactive); with UACC-257 melanoma it was 82.7% (inactive); in the assay on M14 melanoma, 106% (inactive).

On to `COC(=O)CCOc1ccccc1`, for which the growth with DU-145 prostate is 110% (inactive); with K-562 leukemia, 71.7% (inactive); in the assay with MALME-3M melanoma it was 91.8% (inactive); in the assay on MDA-MB-231 breast it was 110% (inactive); with RXF 393 renal, 89% (inactive); in the assay on SF-268 CNS it was 108% (inactive). The growth is 130% (inactive) in the assay with SF-295 CNS, 101% (inactive) with SF-539 CNS, 82.8% (inactive) in the assay on UACC-257 melanoma and 106% (inactive) in the assay with M14 melanoma.

As for `O=C1c2ccccc2CN1c1ccccc1`, the growth in the assay with DU-145 prostate was 115% (inactive); in the assay on K-562 leukemia it was 94.2% (inactive); in the assay with MALME-3M melanoma it was 118% (inactive); with MDA-MB-231 breast, 95.4% (inactive); in the assay on RXF 393 renal, 105% (inactive); with SF-268 CNS, 107% (inactive). Moreover, the growth with SF-295 CNS is 104% (inactive); in the assay with SF-539 CNS, 102% (inactive); with UACC-257 melanoma, 103% (inactive); with M14 melanoma, 100% (inactive).

Regarding `COC(=O)c1nc(=S)[nH]c(C(=O)OC)c1C(=O)c1ccccc1`, the growth in the assay on DU-145 prostate was 116% (inactive); with K-562 leukemia, 111% (inactive); in the assay with MALME-3M melanoma, 97.1% (inactive); in the assay on MDA-MB-231 breast, 93.5% (inactive); in the assay on RXF 393 renal, 99.2% (inactive); in the assay on SF-268 CNS it was 108% (inactive). In addition, the growth in the assay on SF-295 CNS is 103% (inactive); with SF-539 CNS it was 87.8% (inactive); with UACC-257 melanoma, 123% (inactive); in the assay on M14 melanoma, 113% (inactive).

With `CCOC(=O)c1csc(N)n1`, the growth with DU-145 prostate is 105% (inactive) and 104% (inactive); with K-562 leukemia, 101% (inactive) and 102% (inactive); in the assay with MALME-3M melanoma it was 112% (inactive) and 108% (inactive); in the assay with MDA-MB-231 breast, 107% (inactive) and 98.7% (inactive); in the assay with RXF 393 renal, 100% (inactive); in the assay with SF-268 CNS it was 108% (inactive) and 96.7% (inactive). The growth was 99.8% (inactive) and 92.5% (inactive) in the assay with SF-295 CNS; 94.8% (inactive) and 101% (inactive) in the assay on SF-539 CNS; 87.3% (inactive) with UACC-257 melanoma; 118% (inactive) and 98.3% (inactive) with M14 melanoma.

As for `Nc1nc(-c2ccccn2)cc(-c2cc(-c3ccccn3)nc(N)n2)n1`, the growth in the assay with DU-145 prostate was 119% (inactive); in the assay on K-562 leukemia, 114% (inactive); in the assay on MALME-3M melanoma, 109% (inactive); with MDA-MB-231 breast, 102% (inactive); in the assay with RXF 393 renal, 105% (inactive); with SF-268 CNS it was 106% (inactive). For the same compound, the growth in the assay on SF-295 CNS is 102% (inactive); in the assay on SF-539 CNS, 103% (inactive); in the assay with UACC-257 melanoma, 112% (inactive); with M14 melanoma it was 100% (inactive).

As to `CC(O)CCNC(c1ccccc1)C(O)c1ccccc1` (stereo not given), the growth with DU-145 prostate was 131% (inactive); in the assay with K-562 leukemia, 101% (inactive); in the assay on MALME-3M melanoma, 123% (inactive); with MDA-MB-231 breast, 104% (inactive); in the assay with RXF 393 renal, 115% (inactive); in the assay with SF-268 CNS it was 111% (inactive). Also, the growth is 102% (inactive) with SF-295 CNS, 115% (inactive) in the assay with SF-539 CNS, 108% (inactive) in the assay on UACC-257 melanoma and 104% (inactive) in the assay with M14 melanoma.

For the compound `CCN(CC)C(CC(=O)c1ccccc1)C(=O)c1ccccc1` (stereo not given), the growth in the assay on DU-145 prostate was 99.9% (inactive); in the assay with K-562 leukemia, 38.2% (inactive); in the assay with MALME-3M melanoma it was 104% (inactive); with MDA-MB-231 breast, 110% (inactive); in the assay on RXF 393 renal, 115% (inactive); in the assay with SF-268 CNS, 98% (inactive). The growth is 103% (inactive) in the assay with SF-295 CNS, 101% (inactive) in the assay with SF-539 CNS, 95.5% (inactive) in the assay with UACC-257 melanoma and 105% (inactive) in the assay with M14 melanoma.

`CC(=O)Oc1cc(C(C)C)c(OCCN(C)C)cc1C`: the growth in the assay with DU-145 prostate was 124% (inactive) and 118% (inactive); with K-562 leukemia, 115% (inactive) and 124% (inactive); in the assay with MALME-3M melanoma, 97.5% (inactive) and 106% (inactive); in the assay on MDA-MB-231 breast, 103% (inactive) and 112% (inactive); in the assay with RXF 393 renal it was 112% (inactive) and 101% (inactive); in the assay with SF-268 CNS it was 112% (inactive) and 109% (inactive). The growth is 103% (inactive) and 92% (inactive) in the assay with SF-295 CNS; 112% (inactive) and 99.6% (inactive) with SF-539 CNS; -91.1% (active) and 97.5% (inactive) with UACC-257 melanoma; 99.8% (inactive) with M14 melanoma.

As for `CC(C)=NOC(C)C(=O)O` (stereo not given), the growth in the assay on DU-145 prostate is 147% (inactive); in the assay on K-562 leukemia, 76.5% (inactive); in the assay on MALME-3M melanoma, 112% (inactive); in the assay with MDA-MB-231 breast, 99.8% (inactive); in the assay with RXF 393 renal, 116% (inactive); with SF-268 CNS, 101% (inactive). In addition, the growth with SF-295 CNS was 93.1% (inactive); in the assay with SF-539 CNS it was 102% (inactive); in the assay on UACC-257 melanoma, 92.9% (inactive); in the assay with M14 melanoma, 94.4% (inactive).

For `COc1ccc2nccc(Cl)c2c1`, the growth in the assay with DU-145 prostate is 101% (inactive); in the assay with K-562 leukemia, 110% (inactive); in the assay with MALME-3M melanoma it was 103% (inactive); in the assay with MDA-MB-231 breast, 102% (inactive); in the assay on RXF 393 renal, 105% (inactive); in the assay on SF-268 CNS it was 92.8% (inactive). In addition, the growth in the assay on SF-295 CNS is 107% (inactive); in the assay on SF-539 CNS, 104% (inactive); with UACC-257 melanoma, 91.9% (inactive); in the assay on M14 melanoma, 107% (inactive).

As to `S=c1ccc2ccccc2[nH]1`, the growth was 115% (inactive) and 111% (inactive) in the assay with DU-145 prostate; 90.7% (inactive) and 103% (inactive) with K-562 leukemia; 85.9% (inactive) and 98.5% (inactive) in the assay on MALME-3M melanoma; 93.9% (inactive) and 100% (inactive) in the assay with MDA-MB-231 breast; 106% (inactive) and 105% (inactive) with RXF 393 renal; 107% (inactive) and 99.7% (inactive) with SF-268 CNS. In addition, the growth in the assay on SF-295 CNS was 104% (inactive) and 109% (inactive); in the assay with SF-539 CNS, 97.9% (inactive) and 102% (inactive); in the assay with UACC-257 melanoma, 101% (inactive) and 92.3% (inactive); in the assay on M14 melanoma it was 99.6% (inactive) and 107% (inactive).
